# Assay outcomes: PubChem BioAssay, NMMLSC
# Only some compounds are listed: those with a hit (about 1.2% of all), similar ones and a draw of the others.
# LAP4 TOR yeast: alters LAP4-GFP fluorescence in TOR pathway yeast screen. 320,000 compounds, 0.34% hits. S. cerevisiae LAP4-GFP multiplex, flow cytometry GFP, 3 h; median GFP as percent of DMSO wells. GFP response vs DMSO, % at 10 µM. AID 2023;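 active means GFP response vs DMSO above a set limit, about the screen mean plus 3 SD, cut at about 150% in these data; inconclusive means under 70 cell events counted for the yeast strain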
# CIT2 TOR yeast: alters CIT2-GFP fluorescence in TOR pathway yeast screen; GFP response vs DMSO, % at 10 µM; AID 2029; S. cerevisiae CIT2-GFP strain, flow cytometry, 3 h; 100 means same as DMSO wells; 320,000 compounds, 0.065% hits;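 active means GFP response relative to DMSO above a set limit, near the screen mean plus 3 SD, cut at about 150% in these data; inconclusive means Fewer than 70 cells measured for a yeast strain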;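 further: ratio of well median GFP fluorescence to mean of DMSO wells on the plate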
# AGP1-GFP MLPCN: alters AGP1-GFP fluorescence in TOR pathway yeast screen; S. cerevisiae AGP1-GFP multiplex flow cytometry, 3 h; GFP as percent of DMSO wells; GFP response vs DMSO, % at 10 µM; 320,000 compounds, 0.02% hits; AID 2066;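 active means GFP response relative to DMSO above a set limit, near screen average plus 3 SD, cut at about 150% in these data; inconclusive means fewer than 70 cells counted for the yeast strain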;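 further: median GFP channel fluorescence of the gated AGP1 strain per well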
# Pemphigus Ab inh: human desmoglein-3 autoantibody binding inhibition | P32926 | binding (percent of control), % at 10 µM | AID 588358 | DSG3-coupled beads, scFv-anti-DSG3-GFP binding, flow cytometry; stronger effect = lower value | 310,000 compounds, 0.48% hits;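 active means binding more than 3 SD below its plate's average and above zero; inconclusive means below that plate limit but binding exactly zero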;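 further: hits lower antibody fragment binding to DSG3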
# RPL19A-GFP yeast: alters RPL19A-GFP fluorescence in TOR pathway yeast screen; S. cerevisiae RPL19A-GFP strain, flow cytometry, 3 h; stronger effect = lower value; percent response vs DMSO, % at 10 µM; 330,000 compounds, 0.3% hits; AID 2025;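 active means percent response vs DMSO below 50%; inconclusive means fewer than 70 events counted for the yeast strain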;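 further: median channel GFP fluorescence of the barcoded RPL19A-GFP strain; lower means less RPL19A-GFP as with rapamycin TOR inhibition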
# MEP2-GFP yeast: yeast TOR pathway MEP2-GFP modulation; S. cerevisiae MEP2-GFP strain, flow cytometry GFP, 3 h; 100% = DMSO control level; GFP response vs DMSO, % at 10 µM; 330,000 compounds, 0.51% hits;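 active means GFP response versus DMSO above a set limit, roughly screen mean plus 3 SD, cut at about 180% in these data; inconclusive means fewer than 70 cells counted for a yeast strain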;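 further: median GFP fluorescence of the barcode-gated MEP2-GFP cells per well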
# Hits are given with their value; - = inactive; ? = inconclusive; . = no result shown; [ ] = another dose, or the depositor's remark.
SMILES,LAP4 TOR yeast,CIT2 TOR yeast,AGP1-GFP MLPCN,Pemphigus Ab inh,RPL19A-GFP yeast,MEP2-GFP yeast
CCN(CC)c1ccc(/C=N/NC(=O)c2cc(C)nc3ccccc23)cc1,.,.,.,-,-,678[may fluoresce violet]
O=C1OCCC1Sc1nnc(-c2ccco2)o1 (configuration not stated),-,-,-,-,-,-
CN(C)C(=O)COC(=O)c1cccnc1Nc1ccccc1F,-,-,-,-,-,-
COCCn1c(SCC(=O)Nc2ccc(OC)cc2OC)nc2ccccc2c1=O,-,-,-,-,-,-
COc1ccc(CCNC2CC(=O)N(CCc3ccccc3)C2=O)cc1 (configuration not stated),-,-,-,-,-,-
CS(=O)(=O)N(CCc1ccccc1)CC(=O)N1CCCCCC1,.,.,.,-,.,.
CCN(C(=O)COC(=O)c1ccc(=O)n(Cc2ccccc2)n1)C1CCCCC1,-,-,-,-,-,-
CCN(CC)N=Nc1[nH]nc2nc(C)cc(C)c12,-,157,-,-,-,-
CCCn1c(=N)c(C#N)cc2c(=O)n3ccccc3nc21,-,?,-,-,-,298[may fluoresce violet]
CCOC(=O)N1CCC(=NNC(=O)c2cc3ccccc3cc2O)CC1,-,-,-,-,-,-
O=C1c2ccccc2C(=O)c2c([N+](=O)[O-])ccc(O)c21,154,-,-,-,-,-
CC(=O)Nc1ccc(C(=O)NNC(=O)CCc2ccccc2)cc1,-,?,-,-,43[may fluoresce violet],250[may fluoresce violet]
CC(=O)c1ccc(N2CCN(C(=S)Nc3cccc(Cl)c3)CC2)cc1,-,-,-,60,-,-
Cc1cc(=O)oc2cc(OCC(=O)NC3CC(C)(C)NC(C)(C)C3)c(Cl)cc12,-,-,-,-,-,-
CC(=O)Nc1ccccc1-c1nnc(SCc2ccccc2Cl)[nH]c1=O,-,-,-,-,-,-
O=C(CN1c2cccc3cccc(c23)S1(=O)=O)NCc1ccc(Cl)cc1,-,-,-,-,-,-
NC(=O)C1CCCN(Cc2c(C(=O)N3CCc4ccccc4C3)nc3ccc(Cl)cn23)C1 (configuration not stated),-,-,-,.,-,-
CC(=O)Nc1cccc(C(=O)OCC(=O)c2ccc(S(=O)(=O)N3CCCCC3)cc2)c1,-,-,-,-,-,-
CCC(=O)N1c2ccc(S(=O)(=O)NCCc3ccccc3)cc2CC1C (configuration not stated),-,-,-,.,-,-
CCCCn1c(N)c(N(CCOC)C(=O)COC(=O)C(C)(C)Oc2ccc(Cl)cc2)c(=O)[nH]c1=O,-,-,-,-,-,-
COc1ccc(CCNC(=O)c2cc(-c3ccccc3)c(N3CCOCC3)s2)cc1OC,-,-,-,.,-,-
O=C(COc1ccccc1[N+](=O)[O-])Nc1ccc(Br)cc1,-,?,-,-,-,605[may fluoresce violet]
Cc1ccc(O)c(NC2=C(Cl)C(=O)N(Cc3ccccc3)C2=O)c1,.,.,.,-,.,.
COc1ccccc1CNC(=O)COC(=O)c1ccc(S(=O)(=O)N2CCCCC2)cc1,-,-,-,81,-,-
O=C(CC(=O)c1ccccc1)CC(O)(C=Cc1ccccc1)c1ccccc1 (configuration not stated),.,.,.,-,.,.
SMILES,LAP4 TOR yeast,CIT2 TOR yeast,AGP1-GFP MLPCN,Pemphigus Ab inh,RPL19A-GFP yeast,MEP2-GFP yeast
CN1CCN(C(=O)c2ccc3c(c2)NC(=O)C(C)(C)O3)CC1,-,?,?,.,15[may fluoresce violet],259[may fluoresce violet]
CN1CCc2c(sc3c2C(=O)NC(/C=C\c2ccccc2)N3)C1 (configuration not stated),-,?,-,-,-,673[may fluoresce violet]
COc1ccc(-c2cc(CNC(=O)CN3CCN(C)CC3)on2)cc1,-,?,-,-,.,257[may fluoresce violet]
Fc1ccc(Nc2nc(-c3ccncc3)nc3ccccc23)cc1,-,-,-,85,-,-
COc1cccc2cc(C(=O)N3CCCCCCC3)c(=O)oc12,-,-,-,19,-,-
N=c1c(C(=O)NC2CCCC2)cc2c(=O)n3ccccc3nc2n1CC1CCCO1 (configuration not stated),-,?,?,.,?,202[may fluoresce red and violet]
c1ccc(-c2nnnn2-c2ccccc2)cc1,-,-,-,-,-,-
COc1ccc(C)cc1N=Nc1ccc(O)c2ncccc12,.,.,.,-,.,.
Cc1ccc(CNC(=O)c2cc3c(=O)n4ccccc4nc3n(CC3CCCO3)c2=N)cc1 (configuration not stated),-,?,-,-,-,221[may fluoresce violet]
Cc1ccc(S(=O)(=O)c2cc3c(=O)n4ccccc4nc3n(CCCN3CCOCC3)c2=N)cc1C,-,?,?,-,41[may fluoresce violet],-
NC(=O)c1ccsc1NC(=O)COC(=O)c1ccc(Cl)nc1,-,-,-,59,-,-
COc1ccccc1-c1nnc(NC(=O)c2ccc(S(=O)(=O)N3CCCC3)cc2)o1,169,-,-,.,-,-
COc1ccc(C2C(C(=O)NCc3ccccc3)=C(C)Nc3ncnn32)cc1OC (configuration not stated),-,?,?,-,-,200[may fluoresce violet]
Cc1cc(=O)oc2cc(OCC(=O)OCC(=O)Nc3ccccc3Br)ccc12,-,-,-,71,-,-
CCCCNC(=O)c1cc2c(=O)n3cccc(C)c3nc2n(CCN2CCOCC2)c1=N,-,?,?,-,43[may fluoresce violet],231[may fluoresce violet]
O=C(Cn1ncc2c3ccccc3n(Cc3ccccc3)c2c1=O)NCCCN1CCCC1,-,-,-,-,-,-
O=C(CCN1C(=O)NC2(CCCC2)C1=O)Nc1ccc(-c2nc3ccccc3s2)cc1,-,-,-,-,-,-
N=c1c(C(=O)NC2CCCCC2)cc2c(=O)n3ccccc3nc2n1CC1CCCO1 (configuration not stated),?,?,?,-,44[may fluoresce violet],?
CC1Nc2ncnc(N3CCN(c4ccccc4)CC3)c2N(Cc2ccc(Br)cc2)C1=O (configuration not stated),-,-,-,-,-,-
Cc1ccc(NCc2n[nH]c(=S)n2-c2ccccc2)c(C)c1,-,-,-,-,-,-
c1ccc(Nc2nc(-c3ccncc3)nc3ccccc23)cc1,-,-,-,-,-,-
CC(=O)c1ccc(NC(=O)Cn2cnc(S(=O)(=O)N3CCc4ccccc43)c2)cc1,-,-,-,79,-,-
